# Source: PubChem BioAssay (several laboratories)
# Most compounds without a hit are left out; they make up all but 4.3% or so of the library.
# SMARCA2 activ – SMARCA2 function activation, primary screen; activation, % at 9.1 µM; hit rate 1% among 370,000; MG213 cells, MMTV-luciferase reporter, dexamethasone, overnight; in the data active = activation above about 7.8%;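 note: 0% = vehicle wells and 100% = reference activator wells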
# Wnt act – Wnt/beta-catenin pathway activation; Wnt/beta-catenin reporter cell assay, activator, plate reader; activation, % at 9.35 µM; hit rate 1.2% among 300,000; AID 743398; in the data active = activation above about 30%, passing the limit was not always enough;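 note: 0% = neutral control wells and 100% = positive control wells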
# esBAF inh – SWI/SNF esBAF complex inhibition; mouse ES cells, Bmi1-luciferase knock-in reporter, 24 h; 100% = twice the neutral-well signal; reporter increase, % at 12.5 µM; hit rate 2% among 350,000; AID 602393; in the data active = activation above about 40%;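 note: 0% = median of the plate's neutral control wells and 100% = double that signal; a rise in the Bmi1 reporter signal indicates esBAF inhibition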
# HSF1 inh – HSF1 inhibition. hit rate 0.77% among 300,000. NIH3T3-HGL HSE-luciferase, MG132-induced, luminescence 8 h; active compounds read low. activity change, negative = inhibition, % at 7.5 µM (by protocol). AID 2098;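 active = more than half of replicate wells show activity change below -50%, luminescence cut by over half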;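 note: luciferase reports HSF-1 transcriptional activity via heat shock element; 0% = median of DMSO wells and -100% = zero luminescence signal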
# MITF act – activators of MITF-driven TRPM1 promoter activity in SK-MEL-5 cells. SK-MEL-5 TRPM1-promoter luciferase, 24 h; % of positive control, neutral wells = 0. activation, % at 12.5 µM. hit rate 0.75% among 300,000. AID 588334;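 active = mean activation of at least 80% with every replicate also reaching 80%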;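 note: 0% = neutral control wells and 100% = parthenolide positive control wells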
# HSF-1 act – increases HSF-1 driven luciferase reporter signal; NIH3T3-HGL HSF-1 luciferase reporter, MG132, 8 h; 100% = twice DMSO control signal; activation, % at 9 µM; hit rate 1.7% among 300,000;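 active = mean replicate activation of at least 50% with a set share of replicates each reaching 50%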;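 note: 0% = median of the neutral control wells and 100% = twice that signal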
# Active calls of the source: *; ? = inconclusive; . = no result shown.
SMILES,SMARCA2 activ,Wnt act,esBAF inh,HSF1 inh,MITF act,HSF-1 act
S=c1[nH]cc(Cc2ccccc2)s1,0,.,.,27,17,60*
Cc1ccc(CN(C)C[C@@H]2OCc3cn(nn3)CCCC(=O)N([C@@H](C)CO)C[C@H]2C)cc1,.,.,-2,.,.,.
Cn1cnc(S(=O)(=O)N2C[C@@H](O)COC[C@@H]3O[C@@H](CC(=O)NCc4cc(F)cc(F)c4)CC[C@H]32)c1,.,.,-1,.,.,.
c1ccc(Cc2nc3ccccc3s2)cc1,0,21,29,.,-6,.
Cc1sc2nc3ccc(N4CCCC4)nn3c(=O)c2c1C,-5,5,52*,11,31,18
CCC(=O)N1CCN(c2ccc(NC(=O)c3cc4ccccc4o3)cc2)CC1,-3,.,25,16,34,36
Cc1cccc(OCC(=O)Nc2cccc(C(=O)NCC(C)C)c2)c1,-3,-3,-1,-81*,-12,-85
O=C(Nc1ccc(-c2cnco2)cc1)c1ccccc1,4,21,.,15,86*,13
Clc1ccc(-n2ncc3c(N4CCCCCC4)ncnc32)cc1,-6,2,-76,-89*,-70,-90
C[C@@H]1CN([C@@H](C)CO)C(=O)c2cc(C#Cc3cccc(F)c3)cnc2O[C@@H]1CN(C)C(=O)C1CCC1,.,.,12,.,.,.
CN(Cc1ccsc1)C(=O)CCc1nnc(Cc2c[nH]c3ccccc23)o1,-1,-1,.,2,-6,5
O=C(Nc1ccc(CN2CCOCC2)cc1)c1cc2ccccc2o1,1,.,25,10,105*,9
O=C(NC1CC(=O)c2sccc21)c1ccc(Cl)cc1Cl (stereo not given),8,7,43*,16,57,34
C[C@@H]1CCCCO[C@H](CN(C)C(=O)C2CCCCC2)[C@H](C)CN([C@@H](C)CO)C(=O)c2cc(N(C)C)ccc2O1,.,.,-6,.,.,.
CCOC(=O)c1ccc2nc(C)c(CCC(C)=O)c(Cl)c2c1,1,.,63*,17,.,35
O=C1CSC(=S)N1N=Cc1ccc(OCc2ccccc2)cc1,-1,5,50*,.,.,.
CC(=O)c1sc(NC(=O)c2ccc(C)c(C)c2)nc1C,6,16,.,29,64,53*
N#Cc1sc2nc3c(cc2c1N)CCCC3,4,.,-52,3,23,4
CN(C)c1ccc(-c2csc(C(O)c3ccc(F)c(F)c3)n2)cc1 (stereo not given),0,3,45*,.,.,.
COc1ccc(C2CC(c3ccc(C)o3)=NN2C(C)=O)cc1 (stereo not given),2,11,.,16,63,26
O=C(Nc1ccc(Cl)c(Cl)c1)Nc1ccccn1,2,37*,67*,14,73,31
N=c1sccn1CC(=O)Nc1cccc(Oc2ccccc2)c1,-1,-8,0,-23,10,-40
COc1cc(C=O)ccc1OCc1ccncc1,-2,-1,-2,5,-1,-5
C[C@H]1CN([C@@H](C)CO)C(=O)c2cc(C#CCN(C)C)cnc2O[C@H]1CN(C)C(=O)Nc1ccccc1F,.,.,-10,.,.,.
CCc1nc(NC(C)(C)C)c2cnn(-c3ccccc3)c2n1,1,27,74*,3,?,27
SMILES,SMARCA2 activ,Wnt act,esBAF inh,HSF1 inh,MITF act,HSF-1 act
COc1ccccc1N1CCN(C(=O)c2cc(-c3ccccc3)on2)CC1,-2,0,10,2,10,3
O=C(C[C@H]1C[C@H]2c3cc(NC(=O)C4CCC4)ccc3O[C@H]2[C@H](CO)O1)NCc1ccccc1F,.,.,-5,.,.,.
CCCN=Cc1sc2ccc(OCC)cc2c1O,-2,27,77*,1,101*,16
COc1ccc(-c2coc3cc(OC(=O)N4CCOCC4)ccc3c2=O)cc1,0,6,39,5,40,35
Cc1ccc(NC(=O)c2snc3ccc(Cl)cc23)cc1C,7,48*,.,25,45,56*
O=C(NCC1COc2ccccc2O1)c1ccc(Br)s1 (stereo not given),2,7,42*,17,77,40
OC(CNCc1ccco1)Cn1c2ccc(Br)cc2c2cc(Br)ccc21 (stereo not given),2,.,-8,23,-3,61*
Cc1cccc(NC(=O)Nc2ccc3c(c2)C(=O)N(C)[C@H]2CC[C@@H](CC(=O)NCc4ccccc4Cl)O[C@H]2CO3)c1,.,.,15,.,.,.
O=C(c1ccc(-c2cccc(Cl)c2Cl)o1)N1CCOCC1,-1,34*,39,16,86*,?
Cc1ccc(NC(=O)NC(=O)CN2CCC(C(N)=O)CC2)c(C)c1,5,30,43*,.,.,.
COCCn1c(-c2ccccc2)nc2ccccc21,0,5,11,11,16,5
O=C(Cc1ccc(Br)cc1)N1CCCCCC1,-2,.,57*,33,.,39
COc1cccc(C(=O)Nc2nc3ccccc3s2)c1,1,26,3,27,66,47
CCc1ccc2oc(C(=O)Nc3nonc3C)c(C)c2c1,1,44*,78*,33,50,32
Nc1c(C(=O)O)sc2nc3c(cc12)CCCC3,-3,15,.,0,.,-5
Cc1[nH]c2ccccc2c1C(=O)Cn1c(=O)oc2ccccc21,.,0,.,33,-2,76*
C[C@H](CO)N1C[C@H](C)[C@@H](CN(C)C(=O)CN(C)C)Oc2ncc(C#Cc3ccccc3)cc2C1=O,.,.,1,.,.,.
C=C(C)C(=O)Nc1cccc(C2=NOC3(C2)C[C@@H](C(N)=O)N(C(=O)[C@H]2CCC(=O)N2)C3)c1 (stereo not given in full),2,-1,3,-2,-4,-4
C[C@@H]1CN([C@@H](C)CO)C(=O)c2ccccc2-c2ccccc2CO[C@@H]1CN(C)C(=O)Nc1ccnc(N2CCOCC2)c1,.,.,0,.,.,.
O=S(=O)(c1cccc(F)c1)N1CC[C@H]2[C@H](CO)Nc3ccc(-c4cccc(F)c4)cc3[C@H]21,.,.,6,.,.,.
C[C@H]1CN([C@@H](C)CO)C(=O)c2cccc(NS(=O)(=O)c3cn(C)cn3)c2O[C@@H]1CN(C)C(=O)Nc1ccccc1,.,.,-5,.,.,.
Cc1cc(/C=C(\C#N)C(=O)O)c(C)n1-c1ccc(Br)cc1,-1,-2,-1,3,14,22
